A selection: hits, their analogues and other compounds. The true share with any hit is near 7.5%.
NPC1 promoter act = NPC1 promoter activation | Huh7 NPC1 promoter luciferase reporter, 24 h | Potency, µM (titrated, usually from 9.22 µM), inactives show at the highest dose activation, usual class: activators | actives 2.4% (n = 320,000) | AID 485313; note: % of control where 0% means no effect; nearly all actives have a fitted effect of over 60% in size
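In 1536-well qHTS, Huh7 cells harboring an NPC1 promoter–luciferase construct received compound for 24 h; activation was quantified by luminescence following luciferase reagent addition.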
ELG1 genotox = induces genotoxicity in HEK293T cells with luciferase-tagged ELG1; HEK293T ELG1-luciferase reporter, luminescence, 16 h; Potency, µM (highest dose often 46 µM), inactives show top-dose activity change, positive = activation, hits mostly activators; actives 1.3% (n = 330,000); note: % of control where 0% means no effect; nearly all actives have a fitted effect of over 60% in size
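Step 1: seed 2,000 HEK293T ELG1-luciferase cells per well. Step 2: add compound or DMSO, incubate 16 hr at 37 °C. Step 3: ONE-Glo, 30 min at room temperature, read luminescence.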
SMN2 splice enh = SMN2 splice variant enhancement; HEK293 SMN2-luciferase splicing reporter, luminescence, 30-36 h; Potency, µM (highest dose often 46.1 µM), inactives show at the top dose activity change, positive = activation, hits mostly activators; actives 2.8% (n = 210,000); AID 1458; note: % of control where 0% means no effect; nearly all actives have a fitted effect of over 55% in size
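qHTS luciferase splicing reporter: luminescence rises when SMN2 exon 7 is included in transfected HEK293 cells. Compound exposure lasted 30-36 h at 37C, with 4.5 mM final sodium butyrate as control, followed by a ONE-Glo read.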
Luc counter = Kinase-Glo luciferase inhibition (counter-screen). Q27757. Kinase-Glo luciferase, ATP luminescence, 8 min. Potency, µM (doses to about 38.3 µM), for inactives: at the top dose activity change, negative = inhibition, actives largely listed as inhibitors. actives 0.28% (n = 200,000); note: % is set by controls: 0 for no effect and ±100 for the full control effect; nearly all actives have a fitted effect of over 60% in size
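Recombinant Kinase-Glo luciferase, 10 uM ATP (linear range), luciferin; imidazole pH 7.2 / KCl / MgCl2 / Tween / BSA buffer; 8 min RT; luminescence.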
Rab9 prom act = Rab9 promoter activation. Huh7 Rab9 promoter-luciferase reporter, luminescence, 24 h. Potency, µM (series often up to 9.22 µM), without a hit: at the highest dose activation, negative = inhibition, actives largely listed as activators. actives 2.8% (n = 320,000); note: % of control where 0% means no effect; nearly all actives have a fitted effect of over 60% in size
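Promoter activation is measured as luciferase luminescence in Huh7 cells stably transfected with a Rab9 promoter–luciferase construct, following 24 h compound exposure at 37 °C and 10 min reagent incubation at ambient temperature.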
FLuc counter = firefly luciferase modulation, counter-screen for miR-21 project; purified FLuc, Km substrates, luminescence inhibition; actives 6.9% (n = 360,000); Potency, µM (doses to about 57.5 µM), inactives show top-dose activity change, negative = inhibition, most hits filed as inhibitors; AID 588342; P08659;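 note: plate controls were vehicle for no effect and reference inhibitor for full effect; nearly all actives have a fitted effect of over 55% in size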
Target sequence (P08659 whole entry, looked up): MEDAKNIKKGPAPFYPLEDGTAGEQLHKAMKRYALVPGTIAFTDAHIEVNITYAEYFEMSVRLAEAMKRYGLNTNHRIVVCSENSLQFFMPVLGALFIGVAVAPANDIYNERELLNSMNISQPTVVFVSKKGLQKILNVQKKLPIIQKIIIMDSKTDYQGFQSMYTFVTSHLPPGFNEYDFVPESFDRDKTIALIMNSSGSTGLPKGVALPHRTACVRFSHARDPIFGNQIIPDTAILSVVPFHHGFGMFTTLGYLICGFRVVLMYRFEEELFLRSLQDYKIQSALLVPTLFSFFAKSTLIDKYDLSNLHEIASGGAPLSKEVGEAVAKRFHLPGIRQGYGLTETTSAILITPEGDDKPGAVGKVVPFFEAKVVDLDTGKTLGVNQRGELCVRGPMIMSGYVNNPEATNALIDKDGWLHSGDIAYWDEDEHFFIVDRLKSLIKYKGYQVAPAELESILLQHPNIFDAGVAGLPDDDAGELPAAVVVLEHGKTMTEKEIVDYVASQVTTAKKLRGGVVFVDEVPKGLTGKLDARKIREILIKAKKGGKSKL
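Biochemical qHTS of compounds, final roughly 60 µM downward over six points, against 10 nM purified firefly luciferase using Km concentrations of substrates (10 uM D-luciferin, 10 uM ATP) in Tris acetate pH 7.5 buffer; luminescence output.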
Starred values were filed as active, the others as inactive; ? = inconclusive; . = no result given. Calls come from the whole dose curve; as a rule, active = well fitted curve in the direction sought with a large enough effect; inconclusive = small, poorly fitted or top-dose-only effect, or another doubt; inactive = no such curve, though single readings can be large; an effect the other way counts as inactive or inconclusive. Potency is the fitted concentration of half-maximal effect.

SMILES | NPC1 promoter act | ELG1 genotox | SMN2 splice enh | Luc counter | Rab9 prom act | FLuc counter
N#Cc1c(NC(=S)NC(=O)C2CCCC2)sc2c1CCCCC2 | 19% | 1% | . | . | ? | ?
Clc1ccc(OCc2nc(-c3ccccn3)no2)c(Br)c1 | 0.35µM* | 0.82µM* | 0.56µM* | -11% | 0.45µM* | 0.21µM*
CN(C)N=Nc1ccc(S(N)(=O)=O)cc1 | -1% | 3% | . | -1% | -9% | -2%
N#Cc1ccccc1COC(=O)c1ccc2c(c1)OCCO2 | 6% | 18% | . | . | 25% | 13µM*
O=C(Nc1ccccc1Cl)c1ccc2c(=O)n3c(nc2c1)CCC3 | 3.5µM* | ? | . | . | 1.1µM* | 11µM*
N#Cc1nc(-c2ccc(F)cc2)oc1NCCCn1ccnc1 | 13% | 7% | 27% | -1% | 26% | -17%
NC(=O)c1ccsc1NC(=O)c1ccc(N2CCCC2=O)cc1 | 2.2µM* | 1.6µM* | 18µM* | ? | 0.63µM* | 3µM*
CCOc1ccc2nc(SCCNS(=O)(=O)c3ccccc3)sc2c1 | -1% | 1% | -42% | 1% | 0% | ?
Cc1nn(C(C)(C)C)c(OC(=O)c2c(F)cccc2F)c1Sc1ccccc1 | . | . | 8% | . | . | -5%
CCS(=O)(=O)c1ccc2oc(Nc3ccccc3Br)nc2c1 | 2.5µM* | 10µM* | . | . | 2µM* | 9.5µM*
O=C(O)c1ccc(-c2nc(-c3ccc(Cl)cc3)cs2)cc1 | ? | 19% | 4.5µM* | 1% | 0.32µM* | 0.95µM*
Cc1ccc(/C=C/c2onc(C)c2S(=O)(=O)N2CCC(C(=O)Nc3cccc(C#N)c3)CC2)cc1 | . | . | . | . | . | -5%
COc1ccc2oc(C(=O)Nc3ccc(C)cn3)c(C)c2c1 | 2.5µM* | 5.8µM* | . | . | 3.2µM* | 1.9µM*
O=C(/C=C/Nc1ccccc1C(=O)O)c1cccs1 | 1.4µM* | 16µM* | 11µM* | -15% | 1µM* | 3.4µM*
CC(=O)Oc1ccc(/C=C2/CCc3ccccc3C2=O)cc1 | -4% | ? | . | . | 15% | 0.6µM*
CC(C)COc1ccc(C(=O)Nc2cc3nn(-c4ccccc4)nc3cc2Cl)cc1 | . | . | -2% | . | . | -2%
Cc1cc(C)c(Cn2c(=O)n(CCCCCC(=O)NCc3ccc4c(c3)OCO4)c(=O)c3sccc32)c(C)c1 | . | . | -5% | . | . | 6%
CCOC(=O)Cc1csc(NC(=O)c2cccc(N3C(=O)CCC3=O)c2)n1 | -1% | 1% | . | . | 19% | -15%
Cc1ccc(OCC(=O)NC2=NCCS2)cc1 | 24% | 4% | -17% | -7% | 20% | 11µM*
COc1ccc(CCNC(=O)Cc2cc(OC)c(OC)cc2[N+](=O)[O-])cc1OC | -4% | -4% | 16% | 3% | -9% | 8%
CC(C)NC(=O)c1ccc(Cn2c(=O)c3cccn3c3cccnc32)cc1 | . | . | . | . | . | 3%
Cn1c(=S)[nH]c2scc(-c3cccs3)c2c1=O | -12% | -6% | 12% | -4% | 3% | ?
CN(C)S(=O)(=O)c1cccc(COc2cccnc2[N+](=O)[O-])c1 | -30% | -3% | . | . | -1% | -1%
O=c1[nH]c2ccccc2cc1-c1noc(-c2cccnc2)n1 | 23% | -2% | -5% | -1% | 24% | ?
CCN1CCN(C(c2ccc(F)cc2)c2c(O)cc(C)n(CCOC)c2=O)CC1 (stereo not drawn) | . | . | . | . | . | -2%
SMILES | NPC1 promoter act | ELG1 genotox | SMN2 splice enh | Luc counter | Rab9 prom act | FLuc counter
COc1ccc(/C=C/c2nc3ccccc3n2C)cc1 | ? | ? | 0.32µM* | 2.8µM* | ? | 0.13µM*
CCCCNS(=O)(=O)c1ccc(Br)cc1N1CCC[C@H]1CO | . | 3% | . | . | . | .
COc1ccc2nc3ccccc3nc2c1N | 2.2µM* | 18µM* | . | . | 3.2µM* | 4.8µM*
O=C(NN1CC(C(=O)OCc2ccc(Cl)cc2Cl)CC1=O)c1ccccc1 (stereo not drawn) | 0% | 2% | . | . | -3% | 6%
CC(=O)Nc1ccc(C(=O)NCC(=O)OCc2c(F)cccc2Cl)cc1 | -1% | 3% | ? | 0% | -4% | 19µM*
O=S(=O)(Nc1ccc2c(c1)OCCO2)c1cccc2nsnc12 | 1% | 16µM* | -13% | 2% | 1% | 24µM*
O=C(NC1CC1)c1cccc(Nc2ccc(-c3ccc4c(c3)OCCO4)nn2)c1 | ? | ? | ? | -16% | 2µM* | 0.6µM*
Cc1oc(C(C)(C)C)cc1C(=O)Nc1cccc(C(=O)O)c1 | 0.71µM* | ? | ? | -4% | 3.2µM* | 12µM*
COc1ccc(/C=N/Nc2cc(N(C)C)nc(N(C)C)n2)cc1 | 3% | -8% | -9% | 1% | -4% | 15µM*
CC(C)CC(=O)Nc1ccc(Nc2ccccc2)cc1 | 2% | -4% | 15% | -12% | 12% | 19µM*
O=C(COc1ccc(Cl)cc1Br)Nc1cccc(S(=O)(=O)N2CCCC2)c1 | 9% | -6% | . | . | -1% | 2.7µM*
CCOC(=O)c1c(S(=O)(=O)NCC(=O)N(C)Cc2ccccc2)c(C)n(C)c1C | . | . | . | . | . | -5%
O=C(CCS(=O)(=O)c1ccccc1)Nc1ccc(-c2nc3ccccc3s2)c(O)c1 | ? | 14% | 2.5µM* | -3% | 1.3µM* | 3%
COc1ccccc1/C=N/OC(=O)c1ccc(C)cc1 | -7% | 4% | . | -1% | -1% | 1.9µM*
Cc1cc(C(=O)COC(=O)c2cc(Cl)c(O)c(Cl)c2)c(C)n1C | 1% | 8% | . | . | 9% | 17µM*
CCCCn1nc(NC(=O)c2cccc(Cl)c2)c2cc3ccc(C)cc3nc21 | . | . | 0% | . | . | -7%
O=C(NCc1ccccc1Cl)C1CCN(S(=O)(=O)Cc2ccccc2)CC1 | . | . | . | . | . | 6%
O=C(CSc1nnc(-c2ccccc2F)o1)N1CCc2ccccc21 | . | . | 2% | . | . | 1%
Cc1cccc(NC(=S)NC(=O)c2ccc(-c3ccccc3)cc2)n1 | 2.8µM* | ? | . | . | 2.2µM* | 11µM*
CCc1ccccc1NC(=O)c1nnn(-c2ccc(F)cc2)c1C | . | . | 12% | . | . | 12µM*
CCOC(=O)c1cn[nH]c1NC(=S)Nc1ccc(Cl)cc1 | 0.32µM* | ? | . | . | 0.32µM* | 0.38µM*
CC(C)Oc1ccc(CNC(=O)c2sc3ncccc3c2-n2cccc2)cc1 | . | . | . | . | . | -2%
O=C(Nc1ccc(N2CCCCC2)cc1)c1ccc2c(c1)OCCO2 | ? | 3% | -24% | -17% | 1.4µM* | 1.7µM*
Cc1cccc(C)c1OCc1cc(C(=O)N2CCC(c3ccncc3)CC2)no1 | 6% | 10% | . | . | 1% | 13µM*
COc1ccccc1/C=C/C(=O)Nc1ccc(N2CCOCC2)cc1 | -37% | 5% | -3% | -1% | 0% | -6%
Cn1c(-c2ccc3c(c2)OCO3)cnc1NCc1ccccc1Cl | 25% | 10% | ? | -1% | ? | 12µM*
Cc1csc2nc(CNC(=O)c3ccco3)cn12 | ? | 18µM* | 20µM* | 0% | ? | 17µM*
